Experimental data reported in ChEMBL document CHEMBL3988442, “University of Dundee, Small-Polar-MMV Screening Library” (2021).
The whole screen tested about 69,000 compounds, of which about 420 (0.61%) showed an effect of 50% or more. This excerpt belongs to a sample that is enriched for strong results.

target: T1, Histidine--tRNA ligase (Leishmania infantum) (UniProt A4I591); assay: Leishmania infantum Histidine tRNA synthetase (LdHisRS); format: functional; parameters: scale not given: in the data most compounds retested in dose-response had high values; conditions: 30 µM
T1 sequence (whole entry): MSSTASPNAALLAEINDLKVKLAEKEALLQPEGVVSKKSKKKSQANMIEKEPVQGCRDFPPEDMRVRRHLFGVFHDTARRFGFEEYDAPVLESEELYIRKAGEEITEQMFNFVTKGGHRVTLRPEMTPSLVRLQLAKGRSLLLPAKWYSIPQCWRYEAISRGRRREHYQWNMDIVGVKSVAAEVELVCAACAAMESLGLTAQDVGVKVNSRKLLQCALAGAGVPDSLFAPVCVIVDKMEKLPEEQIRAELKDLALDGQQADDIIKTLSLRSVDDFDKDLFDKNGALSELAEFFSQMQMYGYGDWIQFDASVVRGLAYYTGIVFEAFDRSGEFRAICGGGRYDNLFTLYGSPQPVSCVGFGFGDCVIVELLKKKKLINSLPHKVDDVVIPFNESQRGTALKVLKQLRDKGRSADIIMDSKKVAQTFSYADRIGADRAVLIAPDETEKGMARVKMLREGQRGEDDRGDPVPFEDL

Compound | Percent Effect [%]
Cc1ccc(CN2C[C@H]3C[C@H](C(=O)Nc4cccnc4)[C@@H](C2)O3)cc1 | 22
COc1ccccc1N1CCN(c2nc(N)nc3[nH]cnc23)CC1 | 21.7
Cc1cc(-c2cnc(C)nc2CN(C)C(=O)c2ccccn2)on1 | 2.07
CC(C)CN1C[C@H]2CCN(C(=O)C3CCCO3)CC[C@H]2S1(=O)=O (some centres not stated) | 13.8
Cc1nnc(NCC(c2ccco2)N2CCCC2)c(C#N)c1C (configuration not stated) | 60.3
CC(=O)N1CCO[C@@H]2CN(S(=O)(=O)c3ccc(F)cc3)CC[C@@H]2C1 | 17
O=C([C@H]1C[C@@H]2CN(c3ncc(F)cn3)C[C@H]1O2)N1CCOCC1 | 5.94
COCCN(C(=O)c1ccccn1)c1nc2c(s1)CCc1c-2cnn1C | 101
O=C(c1ccccc1)N1CC[C@H]2C[C@@H](c3nnc(C4CC4)o3)O[C@@H]2C1 | 13.6
Cc1ccnc(OC[C@]23COC[C@H]2CN(C(=O)C2=CCCCC2)C3)n1 | 5.56
O=C(NC[C@@]1(COc2cnccn2)C[C@@H](O)[C@@H](O)C1)C1CC1 | 5.41
O[C@@]1(CN2CCN(Cc3ccncc3)CC2)CCCN2CCCC[C@@H]21 | 20
c1ccc(COC[C@H]2CC[C@H]3[C@H](CCN3Cc3ccccn3)O2)nc1 | 10
CCS(=O)(=O)N1Cc2c(Cn3ccnc3)nn(C)c2C1 | 11.1
Cc1nn(-c2ccccc2)c2c1C(c1ccc(C(=O)O)cc1)CC(=O)N2 (configuration not stated) | 18.4
COc1cccc(C2C3=C(COC3=O)Nc3[nH]nc(C)c32)c1OC (configuration not stated) | 16.7
CCc1ccc2c(C3CN(C(C)=O)C3)ncn2c1 | 17.6
COc1cc(CO)c(OC)c2c1OCO2 | 18.3
CCO[C@@H]1C[C@H]2CN(S(=O)(=O)c3cccs3)CCN2C1 | 7.89
COC[C@]12COC[C@H]1CN(Cc1ccc3c(c1)OCO3)C2 | 1.98
CCn1nc2c(cc1=O)CN(Cc1nc3ccccc3o1)CC2 | 12.9
COC[C@@H]1CC[C@H]2[C@H](CCN2C(=O)c2ccncc2F)O1 | 22.6
Cn1cc(C(=O)N2CCN(Cc3cscn3)CC2)ccc1=O | 15.3

Compound | Percent Effect [%]
O=S(=O)(CCCn1cncn1)Cc1ccccc1Cl | 19.7
Cc1ccc(C(=O)N(C2CC2)C2CC(=O)NC2=O)cc1F (configuration not stated) | 8.47
CC(C)c1cc(N2CCC(N)CC2)n2nccc2n1 | 22.9
NC(=O)NC(=O)CCN1CCN(CC2CC2)c2ccccc21 | 81.2
c1ccc2c(c1)CCN(c1ncnc3sc4c(c13)CCNC4)C2 | 15.1
COCCN1C[C@@H]2CN(c3cnccn3)C[C@@H]2C1=O | 16
c1cc(CN2CC[C@H]3O[C@@H](COCC4CCOCC4)CC[C@H]32)ccn1 | 22
COc1ccc(CN2C[C@@H]3COC[C@H](N4CCN(C)CC4)[C@@H]3C2)cc1 | 1
Cc1cc(NC(=O)CN2CCc3nn(C)c(=O)cc3C2)on1 | 56.7
CCS(=O)(=O)N1CC[C@@H]2[C@H](CC1)N(CC(C)C)CCS2(=O)=O | 10.5
O=C(NCc1ccco1)[C@H]1CC[C@@H]2[C@@H](CCN2Cc2nccs2)O1 | 31.5
CNc1nc2c(s1)C(c1ccccc1Cl)CC(=O)N2 (configuration not stated) | 57.5
Nc1cccnc1N1CCC(O)CC1 | 12.5
c1ccc(-n2cc(CNCC3CCCN3c3cccnn3)cn2)cc1 (configuration not stated) | 21.9
COCCN(C(=O)c1cnccn1)c1nc2c(s1)CCc1c-2cnn1C | 51
Cn1cnc2c1CCN(Cc1csc(-c3ccccc3)n1)C2 | 15.7
COc1cccn(Cc2nnc(-c3cccc(F)c3)o2)c1=O | 91.8
COCCC(=O)N1CC[C@@H]2O[C@@H](C)C[C@H]2C1 | 15.3
Cc1cc(C(=O)NCC(F)(F)F)c2c(C3CCCN3)noc2n1 (configuration not stated) | 71.7
O=C(Nc1c(N2CCCC2)cccc1N1CCCC1)c1cnccn1 | 30.8
Cc1ncc2c(n1)CN(Cc1nnc(Cc3ccccc3)o1)CC2 | 55.4
COc1ccc(NC(=O)Cn2nc(C)c(C(C)=O)c2C)cc1 | 52.2
c1cnc(N2CCO[C@H]3CN(Cc4csnn4)C[C@H]32)cn1 | 26.3

Compound | Percent Effect [%]
COc1ccccc1C(C)(C)NCc1ccc(C)o1 | 2.86
CCc1ccc(C(=O)NCCNc2ncccn2)cc1 | 2.63
COc1cc(C#N)ccc1OC12CCCN(CC1)C2 (configuration not stated) | 23.1
COCCN(CC1CC1)c1nc(CCN)nc2sc(C)c(C)c12 | 32.7
NC(=O)c1cnc2n1CCN(C(=O)c1ccc(Cn3cccc3)cc1)C2 | 63.2
O[C@]1(c2ccccn2)CC[C@@H]2CN(Cc3cccc4ncccc34)C[C@@H]21 | 27.8
Cc1nc[nH]c1CNC1CC(=O)N(CCc2cccc(Cl)c2)C1 (configuration not stated) | 7.45
CN(C)CCNC(=O)C1Cc2nc(-c3ccsc3)sc2N1CC1CC1 (configuration not stated) | 22.2
CC(C(=O)NCc1ccc(N2CCNC(=O)C2)cc1)c1cccs1 (configuration not stated) | 20.9
Cn1nc2c(cc1=O)CN(Cc1nc(-c3cccnc3)no1)CC2 | 10.3
O=C(O)[C@]12CCCN(Cc3cccs3)C[C@H]1CN(c1ncccn1)C2 | 22.2
O=C(NC1CCC1)[C@@H]1CCO[C@@H]2CCN(CCc3ccccc3)C[C@H]21 | 15.4
O=C1[C@@H]2C[C@H](O)CCN2C(=O)CN1CCSc1ccccn1 | 17.6
c1ccc(-c2noc(CNC3CCCN(c4cccnn4)C3)n2)nc1 (configuration not stated) | 67.7
CCN1c2ccc(-c3cncn3CCCn3ccnc3C)cc2CC1C (configuration not stated) | 48.3
CN1C(=O)[C@H]2CC[C@@H]1CN(C(=O)Nc1ccccc1C(F)(F)F)C2 | 7.84
CN(C)C(=O)N1C[C@@H]2CC[C@H](C1)N(C(=O)c1c(Cl)cccc1Cl)C2 | 8.06
Cc1ccc(CN2CC[C@@H]3[C@@H](CO[C@H]3CN(C)C)C2)o1 | 10
CN1CCN(S(=O)(=O)c2ccc(Sc3nccn3C)nc2)CC1 | -3.37
Cc1ccccc1CC(C)(C)NC(=O)COc1cccc(C(N)=O)c1 | 22.1
CN(C)CC(=O)N1CCc2sc(C(=O)N3CCOCC3)cc21 | 15.8
COc1ccc(CNC(=O)Nc2ccc(S(=O)(=O)C(F)F)cc2)cc1 | 18.3
NC(=O)NCC(=O)N1C[C@H]2CC[C@@H]1CN(Cc1cscn1)C2 | 0

Compound | Percent Effect [%]
Cn1cccc(NC(=O)COc2ccc(Br)cc2)c1=O | 26.1
Cc1csc(N2CCN(C(=O)CCC(=O)c3ccc(C)s3)CC2)n1 | 50
Cc1c(Cl)cccc1NC(=O)Cn1cc(C(=O)O)ccc1=O | 55
COCCn1cc(NC(=O)NC(C)CCc2ccccc2)ccc1=O (configuration not stated) | 98.3
CCOc1cccc(C2CC(=O)NCc3nc(N4CCCC4)sc32)c1 (configuration not stated) | 24.7
CCCn1nc2c(cc1=O)CN(Cc1cc(C)on1)CC2 | 55.8
Cc1cnc(NC(=O)c2csc(NC3CCCC3)n2)s1 | 21.4
CCOC(=O)c1n[nH]cc1-c1cncn1CCCn1nc(C)cc1C | 13.1
Cc1noc(C)c1CNc1c(N2CCCC2)cccc1N1CCCC1 | 84
CCCn1nc2c(cc1=O)CN(CCCS(N)(=O)=O)CC2 | 61.9
O=C(NCc1cccs1)[C@@H]1CC[C@@H]2[C@@H](CCN2c2ncccn2)O1 | 17.9
Cc1nccc([C@H]2C[C@@H]3CCN(S(=O)(=O)C4CC4)C[C@H]3O2)n1 | 11.1
Cn1cccc1C(=O)N1CCO[C@@H]2CN(Cc3ccco3)C[C@@H]2C1 | 11.8
c1ccc(OC2COC3(CCN(Cc4ccccn4)CC3)C2)cc1 (configuration not stated) | 15
CCc1cc(N2CCSCC2)n2nc(C)c(C)c2n1 | -0.971
CN1CCCC[C@@H]2[C@H]1[C@@H](c1ccccc1)CCN2C(=O)c1cnccn1 | 25
Cc1cncc(C(=O)N2C[C@@H]3CN(S(C)(=O)=O)CCO[C@@H]3C2)c1 | 15.1
Cc1nc(-c2cc(F)c3c(c2)CC(CN)O3)c[nH]1 (configuration not stated) | 26.2
NC(=O)NC(=O)CN1CCN(CC2CC2)c2ccccc21 | 31.2
Cc1nnc(N2C[C@H](C(=O)NCc3ccco3)[C@@H]3CCO[C@@H]3C2)s1 | 16.8
NC(=O)c1cc(-n2cc(-c3cccc(C(=O)O)c3)cn2)cs1 | 10.5
CCN1CCc2cc(-c3cncn3CCNC3CCS(=O)(=O)C3)ccc21 (configuration not stated) | 29.6
CS(=O)(=O)N1CCC2(CC1)CN(CCn1cccn1)C(=O)CO2 | 65.8

Compound | Percent Effect [%]
O=C(CC1CC1)N[C@@H]1CN(Cc2ccc(F)cc2)C[C@@H]2CCCO[C@@H]21 | 11.4
CC(C)N1c2sc(-c3ccsc3)nc2CC1C(=O)NC1CC1 (configuration not stated) | 30
CCCn1nc2c(cc1=O)CN(Cc1ncc(C(C)(C)C)o1)CC2 | 45.5
CCc1ncc2c(n1)CN(Cc1nnc(Cc3ccccc3)o1)CC2 | 31.2
COc1ccc(CN2CCn3cccc3C2C)cc1F (configuration not stated) | 29.5
COCCCN(C)C(=O)Cn1cccc(OC)c1=O | 107
O=c1[nH]nc(-c2cccs2)c2sc(N3CCOCC3)nc12 | 11.9
O=C(NC1CC1)[C@@H]1C[C@@H]2CCN(Cc3ccccc3)C[C@@H]2O1 | -7
COc1ccc(N2CCC(N3CCOC(C(F)(F)F)C3)CC2)cc1 (configuration not stated) | 14.3
COCCN1CCCn2cnc(CNC3CCCC3)c2C1 | 77.8
CNc1nc2c(s1)C(c1cccc(F)c1F)CC(=O)N2 (configuration not stated) | 45.7
CCCN(C(=O)c1ccc(-n2ccnn2)cc1)c1cccnc1 | 11.1
NCC1CCN(C2CCN(c3ccc(-c4ccco4)cc3)CC2)C1 (configuration not stated) | 64.3
COc1cc(F)c(NCc2nc3ccccc3n2C)cc1OC | 78.3
COC(=O)c1ccc(OC)c(Cn2cc(N)cn2)c1 | 50.6
COc1ccc(CN2CCO[C@H]3CN(C(=O)C4CC4)CC[C@H]3C2=O)cc1 | 11.1
O=C(NCc1ccco1)[C@H]1C[C@@H]2CCN(c3cccc(F)c3)C[C@H]2O1 | 25
Cc1cc(F)ccc1NC(=O)Cn1cc(C(=O)O)ccc1=O | 21.7
CNc1nc2c(s1)C(c1cccc(Cl)c1Cl)CC(=O)N2 (configuration not stated) | 42.5
CS(=O)(=O)N1CCO[C@@H]2CN(C(=O)N3CCOCC3)CC[C@@H]2C1 | 4.5
